Drawing on PubChem BioAssay (NCI), this text covers growth for nine compounds.

Compounds without any hit were thinned out: in the full panel of roughly 83,000, 20% have a hit.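 Each cell line was grown in a 96-well plate and treated with one concentration of compound for 48 hours. Values below 10 were considered active.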 Unmarked numbers belong to inactive results. Active and inactive are the calls of the source.

Holding throughout (test): NCI-60 one-dose screen, 48 h (100 = growth as untreated, 0 = no growth, -100 = all killed)
One assay relates to HCT-15 colon. To be noted: 10 µM unless noted.
The next assay has as its system HT29 colon. To be noted: 10 µM unless noted.
A further assay concerns SNB-75 CNS. To be noted: 10 µM unless noted.
The subject of another assay is U251 CNS. To be noted: 10 µM unless noted.
The next assay concerns PC-3 prostate. Particulars: 10 µM unless noted.
The test system of a further assay is SK-MEL-5 melanoma. To be noted: 10 µM unless noted.
For another assay, the system named is UACC-62 melanoma. To be noted: 10 µM unless noted.
The next assay deals with LOX IMVI melanoma. To be noted: 10 µM.
The test system of the next assay is SK-MEL-28 melanoma. Particulars: 10 µM unless noted.
In the next assay the test system is SK-MEL-2 melanoma. Particulars: 10 µM unless noted.
The subject of the next assay is EKVX NSCLC. Particulars: 10 µM unless noted.
The next assay deals with UO-31 renal. Particulars: 10 µM unless noted.
In a further assay the test system is TK-10 renal. To be noted: 10 µM unless noted.
The next assay deals with ACHN renal. Particulars: 10 µM unless noted.
A further assay deals with CAKI-1 renal. Particulars: 10 µM unless noted.
The test system of another assay is A498 renal. Particulars: 10 µM unless noted.
The subject of a further assay is CCRF-CEM leukemia. Particulars: 10 µM unless noted.
Another assay relates to MOLT-4 leukemia. Particulars: 10 µM unless noted.

For `CC(=O)OC[C@@]1(C)C2CC[C@]3(C)C(CC=C4C5CC(C)(C)CC[C@]5(C(=O)Nc5ccc(C)cc5)CC[C@]43C)[C@@]2(C)C[C@@H](OC(C)=O)[C@@H]1OC(C)=O` (some centres undefined), the growth in the assay on HCT-15 colon was 35.1%; in the assay with HT29 colon, 30.6%; in the assay on SNB-75 CNS, 57%; in the assay with U251 CNS, 40.7%; with PC-3 prostate, 34.3%; in the assay on SK-MEL-5 melanoma, 7.75% (active). Further, the growth with UACC-62 melanoma was 48.2%; in the assay on LOX IMVI melanoma it was 12.5%; in the assay with SK-MEL-28 melanoma, 77.1%; in the assay on SK-MEL-2 melanoma, 39.4%; with EKVX NSCLC, 32.4%; in the assay on UO-31 renal, 40.9%. The growth was 53.2% in the assay with TK-10 renal; 38.9% with ACHN renal; 45.8% in the assay with CAKI-1 renal; 67.1% in the assay with A498 renal; 32.8% with CCRF-CEM leukemia; 34.4% with MOLT-4 leukemia.
In the case of `CCCCCCCCc1ccc(C(=O)Nc2ccc(C)cc2C(=O)O)cc1C`, the growth was 94% in the assay on HCT-15 colon; 108% in the assay with HT29 colon; 92.4% with SNB-75 CNS; 88.1% with U251 CNS; 84.2% in the assay with PC-3 prostate; 94.3% in the assay on SK-MEL-5 melanoma. Also, the growth with UACC-62 melanoma is 91.3%; in the assay on LOX IMVI melanoma it was 101%; with SK-MEL-28 melanoma, 109%; with SK-MEL-2 melanoma, 97.5%; in the assay with EKVX NSCLC, 88.4%; in the assay with UO-31 renal it was 78.6%. Further, the growth with TK-10 renal was 102%; in the assay with ACHN renal it was 84.4%; with CAKI-1 renal, 78.2%; in the assay on A498 renal, 98.8%; in the assay on CCRF-CEM leukemia it was 79.8%; in the assay with MOLT-4 leukemia, 90.8%.
For the compound `CC(C)CSc1nc(NCCc2c[nH]c3ccccc23)c(C#N)c(-c2ccccc2)n1`, the growth was 22.6% in the assay on HCT-15 colon; 4.54% (active) in the assay on HT29 colon; 82.8% in the assay with SNB-75 CNS; 33.5% with U251 CNS; 17.8% in the assay on PC-3 prostate; 27.3% in the assay on SK-MEL-5 melanoma. The growth in the assay on UACC-62 melanoma was 77.3%; in the assay with LOX IMVI melanoma, 33.3%; with SK-MEL-28 melanoma, 87.3%; in the assay on SK-MEL-2 melanoma, 75.6%; in the assay with EKVX NSCLC, 39.7%; in the assay on UO-31 renal, 72.2%. Further, the growth in the assay on TK-10 renal is 110%; in the assay with ACHN renal, 69.3%; with CAKI-1 renal, 50.8%; in the assay on A498 renal, 67.9%; in the assay with CCRF-CEM leukemia it was 30.2%; in the assay on MOLT-4 leukemia, 30.7%.
For the compound `Cc1ccc(C(=O)CSc2nc3ccc(F)cc3c(=O)n2-c2ccc(Cl)cc2)cc1`, the growth was 59.2% in the assay on HCT-15 colon; 49.9% with HT29 colon; -19.4% (active) in the assay on SNB-75 CNS; 19.6% with U251 CNS; 25.9% with PC-3 prostate; 68.1% in the assay on SK-MEL-5 melanoma. In addition, the growth in the assay with UACC-62 melanoma is 71.4%; with LOX IMVI melanoma, 60.7%; in the assay with SK-MEL-28 melanoma, 77.2%; in the assay with SK-MEL-2 melanoma it was 99.1%; with EKVX NSCLC, 51.1%; in the assay on UO-31 renal, 56.4%. Besides, the growth in the assay on TK-10 renal was 83.7%; in the assay on ACHN renal, 33.3%; in the assay on A498 renal, 55.7%; in the assay with CCRF-CEM leukemia, 75.8%; in the assay on MOLT-4 leukemia, 82.4%.
`COc1ccc(-c2nc(SC(C)C)nc(NCCc3c[nH]c4ccccc34)c2C#N)cc1`: the growth in the assay with HCT-15 colon is 15.3%; with HT29 colon, 8.23% (active); with SNB-75 CNS, 65.6%; with U251 CNS, 27.1%; in the assay with PC-3 prostate, 11.7%; in the assay on SK-MEL-5 melanoma, 5.52% (active). Further, the growth with UACC-62 melanoma was 73.6%; with LOX IMVI melanoma, 21.2%; in the assay on SK-MEL-28 melanoma, 69.7%; with SK-MEL-2 melanoma, 74.6%; with EKVX NSCLC it was 30.4%; in the assay on UO-31 renal, 40%. The growth with TK-10 renal is 90.6%; in the assay with ACHN renal, 48.9%; in the assay on CAKI-1 renal, 43%; in the assay with A498 renal, 65.9%; with CCRF-CEM leukemia it was 18.5%; in the assay with MOLT-4 leukemia it was 18.1%.
As for `CCN(CC)c1ccnc(CNCCSC(c2ccccc2)(c2ccccc2)c2ccc(OC)cc2)c1`, the growth in the assay on HCT-15 colon was -58.2% (active); with HT29 colon, -63.1% (active); in the assay on SNB-75 CNS, 3.35% (active); in the assay on U251 CNS it was -80.3% (active); in the assay with PC-3 prostate, -36% (active); in the assay with SK-MEL-5 melanoma it was -99.9% (active). Moreover, the growth in the assay on UACC-62 melanoma is -39.3% (active); in the assay with LOX IMVI melanoma, -99.2% (active); in the assay with SK-MEL-28 melanoma, -48.5% (active); in the assay on SK-MEL-2 melanoma, -35.8% (active); in the assay with EKVX NSCLC, -8.82% (active); in the assay with UO-31 renal, 8.36% (active). Further, the growth in the assay on TK-10 renal is 1.59% (active); with ACHN renal, 12.2%; in the assay with CAKI-1 renal, 0.0931% (active); with A498 renal it was -84.5% (active); in the assay on MOLT-4 leukemia it was 12.9%.
Turning to `CC1(C)CC[C@]2(C(=O)Nc3ccc(Br)cc3)CC[C@]3(C)C(=CCC4[C@@]5(C)C[C@@H](O)[C@H](O)[C@@](C)(CO)C5CC[C@]43C)C2C1` (some centres undefined), the growth in the assay on HCT-15 colon is -13% (active); in the assay on HT29 colon it was -60.9% (active); in the assay with SNB-75 CNS, 57.8%; in the assay with U251 CNS, -18.9% (active); in the assay with PC-3 prostate it was -13.8% (active); in the assay with SK-MEL-5 melanoma, -94.4% (active). For the same compound, the growth with UACC-62 melanoma was 8.99% (active); in the assay with LOX IMVI melanoma, -86.7% (active); in the assay on SK-MEL-28 melanoma it was 32.1%; in the assay on SK-MEL-2 melanoma, -19.8% (active); in the assay on EKVX NSCLC, 15.5%; with UO-31 renal, 21.1%. Besides, the growth in the assay with TK-10 renal was 22.5%; with ACHN renal, 17.7%; with CAKI-1 renal, 20.6%; with CCRF-CEM leukemia it was -19.8% (active); with MOLT-4 leukemia it was -10.5% (active).
As for `CC1(C)CC[C@]2(C(=O)Nc3ccccc3)CC[C@]3(C)C(=CCC4[C@@]5(C)C[C@@H](O)[C@H](O)[C@@](C)(CO)C5CC[C@]43C)C2C1` (some centres undefined), the growth in the assay with HCT-15 colon is 42.5%; in the assay on HT29 colon it was 22.1%; with SNB-75 CNS it was 85.5%; in the assay on U251 CNS it was 51.1%; with PC-3 prostate, 20.4%; in the assay on SK-MEL-5 melanoma it was 20.2%. The growth was 57.5% in the assay with UACC-62 melanoma; 53.1% with LOX IMVI melanoma; 70.6% in the assay with SK-MEL-28 melanoma; 59.8% in the assay with SK-MEL-2 melanoma; 52.9% in the assay on EKVX NSCLC; 47.3% in the assay with UO-31 renal. Further, the growth with TK-10 renal is 86.7%; in the assay on ACHN renal, 59.9%; with CAKI-1 renal, 44.1%; with A498 renal, 56.9%; in the assay with CCRF-CEM leukemia, 30.4%; in the assay on MOLT-4 leukemia it was 5.99% (active).
For `Clc1ccc(-c2ccc(OCCCN3CCN(c4ccncc4)CC3)cc2)cc1`, the growth with HCT-15 colon was -66% (active); in the assay on HT29 colon, -30.6% (active); with SNB-75 CNS, 83.6%; with U251 CNS, 35.7%; with PC-3 prostate, 24.6%; in the assay on SK-MEL-5 melanoma, 13.7%. Moreover, the growth was 74% with UACC-62 melanoma; -89.8% (active) with LOX IMVI melanoma; 90.1% in the assay on SK-MEL-28 melanoma; 100% in the assay with SK-MEL-2 melanoma; 30.7% with EKVX NSCLC; 66.3% with UO-31 renal. The growth in the assay on TK-10 renal is 89.5%; in the assay on ACHN renal, 87.8%; with CAKI-1 renal, 66.6%; with A498 renal it was 84.7%; in the assay on CCRF-CEM leukemia it was 4.35% (active); in the assay with MOLT-4 leukemia, 1.95% (active).
